Measured values as given in PubChem BioAssay (EPA / NIEHS).
Inconclusive results are not listed. Active and inactive are the calls of the source. How the source made its calls: active means hit-call score of the fitted dose curve at least 0.9, where 1 is the maximum; inconclusive means response in the unintended direction; inactive means score below 0.9.

Key:
[1] = molecular target: Estrogen receptor beta (Homo sapiens) (UniProt Q92731); test: OT_ER_ERbERb_0480: Odyssey Thera (OT) 8-hour HEK293T Protein-Complementation Assay for Estrogen Receptor-beta/-beta Homodimer (AID 2283357);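 further: active means signal gain over DMSO baseline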
Summary of the method: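 Cells (HEK293T, stable ER-beta LBD PCA pair) are treated 8 hours, fixed and Draq5-stained; signal is fluorescence intensity increase relative to vehicle, fitted in the gain direction.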

PGR (gene 5241) = PGR (gene 5241) (UniProt P06401); test: NVS_NR_hPR: NovaScreen (NVS) Nuclear Receptor Binding Assay for human Progestron Receptor (PR) (AID 2283360);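 further: active means loss of bound radioligand signal versus DMSO baseline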
Summary of the method: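 Radioligand competition binding on receptor extracted from T47D cells, read by scintillation counting 18 h after dosing. Loss of signal versus DMSO; primary screen in duplicate at 25 uM, actives followed in concentration series.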

[2] = molecular target: human Peroxisome Proliferator-activated Receptor alpha (PPARa), PPARA (gene 5465) (UniProt Q07869); test: NVS_NR_hPPARa: NovaScreen (NVS) Nuclear Receptor Binding Assay for human Peroxisome Proliferator-activated Receptor alpha (PPARa) (AID 2283359);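 further: activity means loss of TR-FRET signal versus DMSO baseline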
Summary of the method: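 Chemicals were first screened in duplicate at 25 uM, and active ones were retested across concentration series. Binding was monitored by TR-FRET one hour after dosing, with decreased signal against DMSO counted as activity.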

[3] = molecular target: guinea pig Sigma Receptor, Non-selective Binding, SIGMAR1 (gene 100135589) (UniProt Q60492); test: NVS_OR_gSIGMA_NonSelective: NovaScreen (NVS) Nuclear Receptor Binding Assay for guinea pig Sigma Receptor, Non-selective Binding (AID 2283367)
Summary of the method: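 gp brain membr., radioligand displacement, 1 h, filtration + scint. counting; DMSO = baseline; 25 uM x2 primary, conc.-response confirm.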

[4] = molecular target: Retinoic acid receptor alpha (Homo sapiens) (UniProt P10276); test: NVS_NR_hRARa_Agonist: NovaScreen (NVS) Nuclear Receptor Binding Assay for human Retinoic Acid Alpha Receptor Agonism (RAR) (AID 2283361)
Summary of the method: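 Readout is time-resolved fluorescence resonance energy transfer after a 2 h exposure of cell-free extracted receptor protein. Initial testing used 25 uM in duplicate, with concentration-response follow-up for active chemicals.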

[5] = molecular target: Retinoic acid receptor alpha (Homo sapiens) (UniProt P10276); test: NVS_NR_hRAR_Antagonist: NovaScreen (NVS) Nuclear Receptor Binding Assay for human Retinoic Acid Alpha Receptor Antagonism (RAR) (AID 2283358)
Summary of the method: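 TR-FRET, cell-free, antagonist format; 2 h incubation after dosing; DMSO = baseline; signal loss fitted; 25 uM duplicate primary, then conc. series.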

Sequence of guinea pig Sigma Receptor, Non-selective Binding, SIGMAR1 (gene 100135589) (Q60492 whole entry, looked up): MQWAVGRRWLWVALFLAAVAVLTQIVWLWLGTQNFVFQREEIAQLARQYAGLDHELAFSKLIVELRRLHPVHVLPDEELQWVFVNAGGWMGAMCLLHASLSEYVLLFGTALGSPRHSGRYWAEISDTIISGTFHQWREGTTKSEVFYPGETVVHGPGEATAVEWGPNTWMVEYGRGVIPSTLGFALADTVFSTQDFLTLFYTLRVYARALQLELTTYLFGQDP
Sequence of Estrogen receptor beta (Homo sapiens) (Q92731 whole entry, looked up, the tested form may be a part): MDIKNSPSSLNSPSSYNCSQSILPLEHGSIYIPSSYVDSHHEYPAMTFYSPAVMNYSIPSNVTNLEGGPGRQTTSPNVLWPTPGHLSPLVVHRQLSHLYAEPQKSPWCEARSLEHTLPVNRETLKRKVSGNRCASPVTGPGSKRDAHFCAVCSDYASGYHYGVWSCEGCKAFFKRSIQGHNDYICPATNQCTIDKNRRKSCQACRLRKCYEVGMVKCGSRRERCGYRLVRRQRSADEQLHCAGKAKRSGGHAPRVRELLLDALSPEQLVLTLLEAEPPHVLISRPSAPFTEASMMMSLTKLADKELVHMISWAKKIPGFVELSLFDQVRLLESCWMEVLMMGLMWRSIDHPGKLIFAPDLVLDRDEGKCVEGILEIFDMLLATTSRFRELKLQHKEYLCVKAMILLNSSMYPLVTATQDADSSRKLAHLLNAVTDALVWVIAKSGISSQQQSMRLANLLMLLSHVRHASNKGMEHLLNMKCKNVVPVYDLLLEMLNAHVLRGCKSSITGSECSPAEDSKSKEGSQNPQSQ
Sequence of PGR (gene 5241) (P06401 whole entry, looked up): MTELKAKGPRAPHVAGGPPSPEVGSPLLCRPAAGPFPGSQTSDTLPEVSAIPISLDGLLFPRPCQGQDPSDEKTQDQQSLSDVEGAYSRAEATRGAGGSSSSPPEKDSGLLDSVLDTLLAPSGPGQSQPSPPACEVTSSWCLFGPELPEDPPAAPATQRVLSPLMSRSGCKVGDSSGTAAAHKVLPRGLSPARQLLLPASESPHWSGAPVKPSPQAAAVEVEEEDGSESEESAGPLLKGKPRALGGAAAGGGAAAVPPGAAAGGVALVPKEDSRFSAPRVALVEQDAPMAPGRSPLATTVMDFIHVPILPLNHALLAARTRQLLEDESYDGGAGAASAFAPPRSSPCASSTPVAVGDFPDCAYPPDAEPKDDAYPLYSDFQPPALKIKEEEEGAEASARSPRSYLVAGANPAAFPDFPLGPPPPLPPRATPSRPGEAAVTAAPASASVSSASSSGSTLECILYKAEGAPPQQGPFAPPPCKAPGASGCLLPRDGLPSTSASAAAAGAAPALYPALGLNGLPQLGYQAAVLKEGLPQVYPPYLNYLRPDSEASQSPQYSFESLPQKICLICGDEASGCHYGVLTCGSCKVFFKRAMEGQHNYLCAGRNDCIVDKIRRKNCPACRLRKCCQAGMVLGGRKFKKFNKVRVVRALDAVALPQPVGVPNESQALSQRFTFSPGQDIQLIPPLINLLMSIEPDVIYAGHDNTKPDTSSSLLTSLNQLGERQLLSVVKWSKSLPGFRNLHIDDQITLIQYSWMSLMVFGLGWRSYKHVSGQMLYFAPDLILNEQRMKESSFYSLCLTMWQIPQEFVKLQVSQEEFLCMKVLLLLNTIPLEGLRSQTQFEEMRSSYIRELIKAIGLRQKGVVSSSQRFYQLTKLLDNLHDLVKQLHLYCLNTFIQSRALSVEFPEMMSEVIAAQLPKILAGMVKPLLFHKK
Sequence of Retinoic acid receptor alpha (Homo sapiens) (P10276 whole entry, looked up): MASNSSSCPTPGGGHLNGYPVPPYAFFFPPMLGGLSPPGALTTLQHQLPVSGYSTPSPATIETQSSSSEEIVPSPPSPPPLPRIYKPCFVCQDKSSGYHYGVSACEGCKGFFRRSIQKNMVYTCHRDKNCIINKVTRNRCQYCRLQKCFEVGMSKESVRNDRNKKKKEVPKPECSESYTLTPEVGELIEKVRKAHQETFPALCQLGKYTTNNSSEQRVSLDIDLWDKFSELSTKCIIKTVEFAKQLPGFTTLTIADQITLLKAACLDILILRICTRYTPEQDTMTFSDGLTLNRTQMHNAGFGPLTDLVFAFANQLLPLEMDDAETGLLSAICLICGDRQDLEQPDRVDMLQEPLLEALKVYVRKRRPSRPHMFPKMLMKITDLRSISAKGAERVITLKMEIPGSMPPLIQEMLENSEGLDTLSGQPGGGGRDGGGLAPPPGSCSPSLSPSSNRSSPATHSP
Sequence of human Peroxisome Proliferator-activated Receptor alpha (PPARa), PPARA (gene 5465) (Q07869 whole entry, looked up): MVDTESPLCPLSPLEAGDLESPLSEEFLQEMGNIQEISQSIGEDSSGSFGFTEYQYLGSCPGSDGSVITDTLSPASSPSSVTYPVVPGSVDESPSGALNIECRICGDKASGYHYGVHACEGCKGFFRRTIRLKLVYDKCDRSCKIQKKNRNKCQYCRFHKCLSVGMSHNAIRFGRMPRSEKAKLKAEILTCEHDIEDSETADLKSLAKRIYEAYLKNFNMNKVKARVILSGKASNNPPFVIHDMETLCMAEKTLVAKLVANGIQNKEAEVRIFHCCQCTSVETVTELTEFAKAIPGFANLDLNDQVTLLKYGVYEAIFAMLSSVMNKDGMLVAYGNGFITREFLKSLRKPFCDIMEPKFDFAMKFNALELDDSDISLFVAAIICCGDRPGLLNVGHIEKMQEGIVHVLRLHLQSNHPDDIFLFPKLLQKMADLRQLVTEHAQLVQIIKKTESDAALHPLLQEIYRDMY

Q: CC(=O)OCCC(C)C was tested. Which outcome [1] did it give?
A: inactive

Q: What about the outcome (PGR (gene 5241)) of the same compound?
A: inactive

Q: Which outcome [1] does the source give for COc1ccc(/C=C/S(=O)(=O)NC(=O)c2ccc(C)cc2Cl)cc1 here?
A: inactive

Q: Which outcome [1] does the source give for CCOC(=O)c1ccc(C2CCC(NC[C@H](O)COc3ccc(O)c(NS(C)(=O)=O)c3)CC2)cc1 (stereo partly specified) here?
A: inactive

Q: And the outcome [2]?
A: inactive

Q: CCN(C(=O)c1cc(C)cc(OC[C@H](C)Nc2ccncc2)c1)C(C)C was tested. Which outcome [1] did it give?
A: inactive

Q: What about the AC50 [3] of the same compound?
A: 6.22 µM (active)

Q: Which results are given for CC(C)CC(C)(O)C#CC(C)(O)CC(C)C (stereo unspecified)?
A: outcome [1]: inactive; AC50 [3]: 15 µM (active)

Q: With Clc1nc(Cl)c(Cl)c(Cl)c1Cl as the compound, how does the outcome [1] read?
A: inactive

Q: What about the outcome [4] of the same compound?
A: inactive

Q: How did the outcome [1] turn out when C1=CCCC=CCCC=CCC1 was run?
A: inactive

Q: How did the AC50 [3] turn out when Cc1ccc(C)c(O)c1 was run?
A: 8.63 µM (active)

Q: How did the outcome [1] turn out when CCOCCOCCOCCO was run?
A: inactive

Q: Which results are given for Cc1c(-c2cccnc2)c2ccccc2n1CCCCC(=O)O?
A: outcome [1]: inactive; outcome (PGR (gene 5241)): inactive

Q: How did the outcome [1] turn out when CCOCCO was run?
A: inactive

Q: How did the outcome [1] turn out when CC(O)CN(CCN(CC(C)O)CC(C)O)CC(C)O (stereo unspecified) was run?
A: inactive

Q: CNCc1ccc(NC(=O)c2c[nH]c3c2C(=O)CCC3)cc1 was tested. Which outcome [1] did it give?
A: inactive

Q: What about the outcome (PGR (gene 5241)) of the same compound?
A: inactive

Q: What does the source list for O=C(O)CCN(C1(C(=O)NO)CCCC1)S(=O)(=O)c1ccc(Oc2ccc(F)cc2)cc1?
A: outcome [1]: inactive; outcome [3]: inactive

Q: With O=C1OC(=O)C2C3C=CC(C3)C12 (stereo unspecified) as the compound, how does the outcome [1] read?
A: inactive

Q: What about the outcome [5] of the same compound?
A: inactive

Q: Which outcome [1] does the source give for CC(C)CCCCCCOC(=O)c1ccc(C(=O)OCCCCCCC(C)C)c(C(=O)OCCCCCCC(C)C)c1 here?
A: inactive

Q: Which outcome [1] does the source give for NC(=O)NO here?
A: inactive
